Bioassay records (PubChem BioAssay)
aSyn yeast inh: inhibitors of alpha-synuclein toxicity in yeast | Yeast expressing alpha-synuclein, growth rescue, BacTiter-Glo, 24 h | Potency, µM (series often up to 46.1 µM), hits mostly activators | 0.14% of 370,000 active; further: nearly all actives have a fitted effect of over 65% in size
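Screening used galactose-induced yeast with toxic alpha-synuclein levels, exposed to compound for 24 hr at 30 deg C. Cell growth, read with BacTiter-Glo luminescence, gave the measured signal.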
FUS yeast rescue: rescues growth of FUS-expressing yeast; S. cerevisiae FUS-expressing, growth rescue, OD600, 24 h; Potency, µM (titrated, usually from 76.6 µM), usual class: activators; 0.24% of 390,000 active; AID 1347120; further: nearly all actives have a fitted effect of over 55% in size
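Restored growth of FUS-toxic S. cerevisiae, read as 600 nm absorbance after 24 h at 30C in galactose medium (starting OD 0.005). Controls CP55940 and DMSO.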
Abeta rescue: restores growth of yeast expressing A-beta42 peptide; yeast expressing A-beta42, growth rescue, OD600, 48 h; response scale: 0% DMSO, 100% iron-clioquinol control; Potency, µM (titrated, usually from 46.1 µM), actives largely listed as activators; 0.063% of 410,000 active; AID 1347071; further: nearly all actives have a fitted effect of over 55% in size
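Growth rescue measured by 600 nm absorbance after 48 h yeast culture at 30 C with compound. Values normalized between DMSO and an equimolar ferric chloride plus clioquinol control.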
TDP-43 yeast inh: inhibitors of TDP-43 toxicity in yeast. TDP-43 expressing yeast growth rescue, BacTiter-Glo, 24 h. Potency, µM (titrated, usually from 46.1 µM), most hits filed as activators. 1.8% of 410,000 active. AID 652104; further: nearly all actives have a fitted effect of over 50% in size
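Cell-based yeast growth screen: TDP-43 expression induced in galactose, inoculum OD600=0.02 after raffinose pregrowth to mid-log. Read-out BacTiter-Glo luminescence at 24 hr, 30 deg C; inhibition of toxicity seen as signal increase.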
Numbers stand for hits; n = inactive; u = inconclusive; x = not tested or not shown; ! = not active in a repeat; [ ] = another dose, or the depositor's remark. Compounds with a hit are over-represented: about 2.1% of the library has one in this group of screens. The call rests on the fitted dose curve; in most records, active means well fitted curve in the direction sought with a large enough effect; inconclusive means small, poorly fitted or top-dose-only effect, or another doubt; inactive means no such curve, though single readings can be large; an effect the other way counts as inactive or inconclusive.

SMILES	aSyn yeast inh	FUS yeast rescue	Abeta rescue	TDP-43 yeast inh
Nc1ccc(O)c2c1C(=O)c1ccccc1C2=O	n	n	n	n
CCOC(=O)c1ccc(-c2ccc(C3Nc4ccccc4C(=O)N3O)o2)cc1 (configuration not stated)	u	u	n	n
Cc1c(C(=O)NCc2ccccc2Cl)sc2nc3n(c(=O)c12)CCCCC3	x	u	n	35.5µM
Cc1cccc(-c2nc(CCNC(=O)c3ccccc3Br)cs2)c1	x	n	n	13µM
Cc1cccc(C(=O)Nc2ccc(NC(=O)CN3CCOCC3)cc2)c1	n	n	n	n
CCc1cccc(N=c2c([N+](=O)[O-])nn(-c3ccc(Cl)cc3)n2O)c1	n	n	n	7.9µM
O=[N+]([O-])c1ccc(C=NN2CCOCC2)s1	n	n	n	11µM
O=C(COC(=O)c1n[nH]c(=O)c2ccccc12)Nc1cccc(S(=O)(=O)N2CCOCC2)c1	n	40µM	n	n
O=C1CN(C(=O)COc2ccc(Cl)cc2Cl)C(c2ccccc2)c2cc(F)ccc2N1 (configuration not stated)	x	31.6µM	n	n
O=c1[nH]c(C2CCCN(S(=O)(=O)c3ccccc3Cl)C2)nc2c1nnn2Cc1ccc2c(c1)OCCO2 (configuration not stated)	n	14µM	x	n
CCOC(=O)c1nn(-c2ccc(C)cc2)cc1C(=O)c1ccccc1	x	n	n	12.6µM
O=C(O)CCc1nc(-c2ccc(Cl)cc2)no1	n	x	n	14.1µM
NS(=O)(=O)c1ccc(Nc2nc(-c3ccc(O)cc3O)cs2)cc1	n	x	n	n
O=C(CSCc1ccc(Cl)cc1)N1CCOCC1	n	n	n	n
Cc1ccc(/C=N/n2c(-c3ccncc3)n[nH]c2=S)s1	n	n	n	n
COc1ccccc1OCC(=O)/C=C1/N(C)c2ccccc2C1(C)C	n	n	n	14µM
Cc1cc(NC(=O)Nc2cc(C)nn2-c2ccccc2)n(-c2ccccc2)n1	n	n	n	n
O=C(Cn1c(NCCO)nc2ccccc21)c1ccc(F)cc1	n	n	n	n
CC(=O)c1cccc(OCC(=O)Nc2ccccc2N2CCOCC2)c1	n	n	n	22µM
Cc1ccc(NC(=S)NNC(=O)CSc2nc3ccccc3c(=O)n2-c2ccc(Cl)cc2)cc1	x	n	x	x
Cc1c(C)n(CCC#N)c2ccc(Cl)cc12	n	x	n	13µM
CC1Cc2ccccc2N1CC(=O)N(C)c1c(N)n(Cc2ccccc2)c(=O)[nH]c1=O (configuration not stated)	n	u	n	n
C=CCS(=O)(=O)c1nc2ccccc2s1	n	n	n[9.22 µM]	22µM
O=C(CCCl)Nc1nc2c(s1)CCc1ccccc1-2	n	n	n	22µM
CC(C(=O)Nc1ccccc1C(F)(F)F)n1nc(-c2ccccc2)c2c(c1=O)CCCC2 (configuration not stated)	x	n	n	35µM
SMILES	aSyn yeast inh	FUS yeast rescue	Abeta rescue	TDP-43 yeast inh
Cc1nc(CS(=O)(=O)c2ccccc2)cc(Sc2ccc(Cl)cc2Cl)n1	n	n	n	12.6µM
Cc1cc(NC(=O)CSc2nnc(Nc3ccccc3C)s2)no1	n	n	n	n
O=S(=O)(c1cccc2nonc12)N1CCN(c2ccccc2F)CC1	n	n	n	n
Cc1ccc2nc(N3CCN(c4ccccc4F)CC3)c(C=O)c(=O)n2c1	n	n	n	16µM
O=C(Nc1ccc(Cl)cn1)C1CCCN(c2ncnc3c2nc2n3CCCCC2)C1 (configuration not stated)	n	n	n	u
CN(C)c1ccc(-c2cc(NC=O)c3ncc(-c4ccc(F)c(Cl)c4)n3c2)cc1	n	u	n	22µM
CSc1ccc(C2Nc3ccccc3-c3cc(C)nn32)cc1 (configuration not stated)	n	u	n	18µM
CC1(C)CC(=O)C2=C(C1)Nc1cc3c(cc1C2c1ccc2c(c1)OCO2)OCO3 (configuration not stated)	n	35µM	n	n
CN(C)c1nc(-c2ccccn2)nnc1-c1ccccc1	u	n	n	n
Cc1nnc(SCc2ccc(Cl)c(Cl)c2)s1	n	x	n	12.6µM
O=c1[nH]c2ccccc2c2nc3ccccn3c12	u	n	n	22µM
O=C(COc1ccc(Cl)cc1)c1ccc(O)cc1O	n	n	n	n
CCOC(=O)c1cc2c(=O)n3ccccc3nc2n(Cc2ccco2)c1=NC(=O)c1cccnc1	n	32µM	n	n
CCOC(=O)/C(C#N)=C/c1c(OCC)n(CC)c2ccccc12	n	x	n	13µM
O=C(c1ccc2c(c1)OCO2)N1CCN(S(=O)(=O)c2ccccc2)CC1	n	x	n	n
O=C(Nc1nnc(-c2ccc3c(c2)CCCC3)o1)c1ccc(Cl)cc1Cl	u	n	u	4µM
c1ccc(COc2cncc(-c3cccnc3)c2)cc1	n	n	n	n
O=S(=O)(NCCSCc1ccc(Cl)cc1Cl)c1ccc2c(c1)OCCO2	n	n	n	u
O=C(Nc1cccc(F)c1)N1CCc2nc(NCc3cccc(Oc4ccccc4)c3)ncc2C1	n	n	n	15.8µM
Cc1ccc(S(=O)(=O)NC(=O)COc2ccccc2C)c(C)c1	n	x	n	17.8µM
Cc1ccc(Cl)cc1NC(=O)CN1C(=O)NC2(CCCCCC2)C1=O	n	x	n	n
COc1ccc(CCNc2nc(-c3sc(C)nc3C)cs2)cc1OC	n	n	n	22µM
COc1cccc(-c2ncc3ccccc3c2COC(=O)CCC(=O)O)c1	n	n	n	n
CC(=O)Nc1nc(-c2cccs2)cs1	n	n	n	n
O=C1CC(C(=O)N2CCN(Cc3ccccc3)CC2)CN1Cc1ccccc1 (configuration not stated)	n	n	n	n
SMILES	aSyn yeast inh	FUS yeast rescue	Abeta rescue	TDP-43 yeast inh
CC(C)(C)OC(=O)NCc1ccc(NC(=O)c2nc[nH]c2C(=O)NCCCNC(=O)c2[nH]cnc2C(=O)Nc2ccc(CNC(=O)OC(C)(C)C)cc2)cc1	n	n	n	n
Cc1ccc(S(=O)(=O)N(CC(=O)Nc2ccc(C(C)C)cc2)Cc2ccccc2)cc1	x	n	n	n
CCOc1ccccc1CNS(=O)(=O)c1cc(-c2onc(C)c2C)ccc1OC	x	u	n	n
O=C(Nc1ccccc1Cl)N1CCCN(c2nc(-c3ccccc3)ns2)CC1	n	n	n	n
CC1CCc2c(sc(N)c2C(N)=O)C1 (configuration not stated)	n	32µM	n	n
O=C(Nc1ccccc1-c1nc2ccccc2[nH]1)c1ccc(N2C(=O)CCC2=O)cc1	n	n	n	n
O=C(NCCc1cn[nH]c1)C1CCC(=O)N(CCc2cccc(F)c2)C1 (configuration not stated)	n	n	n	n
O=[N+]([O-])c1cc(F)c2cccnc2c1O	u	n	u	4µM
CC(=O)Nc1ccc(NC(=O)C(C)OC(=O)CN2C(=O)C3CCCCC3C2=O)cc1 (configuration not stated)	n	n	n	n
COc1ccc(/C=C(\C#N)C(=O)NC(C)c2ccccc2)cc1O (configuration not stated)	n	n	u	20µM
Cc1csc(NC(=O)CSc2nc3ccccc3s2)n1	n	n	n	25µM
